Measured values published in PubChem BioAssay AID1159580 (chemical genetic matrix, 2015).
“And” between values parts separate entries of the source, which are not always exact repeats. Identical values can stand only once. About 2,000 (36%) of roughly 5,500 compounds were called active. Inconclusive results (about 18%) are left out. No stated cut-off is given here; in the data, active means normalized growth mostly below about 0.91 (no sharp cut-off); inconclusive means no clear call, values can overlap the other calls; inactive means mostly above about 0.92. This is one part of the list.

Test: chemical genetic growth profiling, strain panel (AID 1159580);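 further: tested at 20 µM; growth read once vehicle control cultures reached saturation at 30 °C; 1 = growth at the plate median or of vehicle wells; lower values mean less growth of the strain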
Settings: growth OD

Measured: normalized growth

NCCCS(=O)(=O)O
inactive: S. cerevisiae deletion strains, locus YKL068W, hits give low values 0.995 | S. cerevisiae deletion strains, locus YKL085W, strain MDH1 (second series), hits give low values 0.986 | S. cerevisiae deletion strains, locus YKL085W, strain MDH1, hits give low values 0.986 | S. cerevisiae deletion strains, locus YKL160W, strain elf1, hits give low values 1 | S. cerevisiae deletion strains, locus YKL190W, strain CNB1, hits give low values 0.993 | S. cerevisiae deletion strains, locus YKR001C, strain vps1, hits give low values 0.994 | S. cerevisiae deletion strains, locus YKR026C, strain gcn3, hits give low values 1 | S. cerevisiae deletion strains, locus YKR091W, strain srl3, hits give low values 1.01 | S. cerevisiae deletion strains, locus YLL001W, strain dnm1, hits give low values 1.03 | S. cerevisiae deletion strains, locus YLL026W, hits give low values 1.01 | S. cerevisiae deletion strains, locus YLL041C, strain sdh2, hits give low values 1.01 | S. cerevisiae deletion strains, locus YLR027C, strain aat2, hits give low values 0.996 | S. cerevisiae deletion strains, locus YLR039C, strain RIC1, hits give low values 0.986 | S. cerevisiae deletion strains, locus YLR058C, strain SHM2, hits give low values 0.965 | S. cerevisiae deletion strains, locus YLR102C, strain apc9, hits give low values 0.993 | S. cerevisiae deletion strains, locus YLR113W, strain HOG1, hits give low values 0.954 | S. cerevisiae deletion strains, locus YLR221C, strain rsa3, hits give low values 1.01 | S. cerevisiae deletion strains, locus YLR258W, strain gsy2, hits give low values 1.01 | S. cerevisiae deletion strains, locus YLR262C, strain YPT6 (second series), hits give low values 1.02 | S. cerevisiae deletion strains, locus YLR262C, strain YPT6, hits give low values 1.05 | S. cerevisiae deletion strains, locus YLR268W, strain sec22, hits give low values 1.04 | S. cerevisiae deletion strains, locus YLR320W, strain mms22, hits give low values 1.01 | S. cerevisiae deletion strains, locus YLR330W, strain CHS5, hits give low values 0.983 | S. cerevisiae deletion strains, locus YLR342W, strain FKS1 (second series), hits give low values 0.99 | S. cerevisiae deletion strains, locus YLR342W, strain FKS1, hits give low values 1.02 | S. cerevisiae deletion strains, locus YLR357W, strain rsc2, hits give low values 1.04 | S. cerevisiae deletion strains, locus YLR370C, strain arc18, hits give low values 1.01 | S. cerevisiae deletion strains, locus YLR371W, strain rom2, hits give low values 0.934 | S. cerevisiae deletion strains, locus YLR384C, strain iki3, hits give low values 1.01 | S. cerevisiae deletion strains, locus YLR418C, strain cdc73, hits give low values 1.01 | S. cerevisiae deletion strains, locus YML016C, strain PPZ1, hits give low values 0.984 | S. cerevisiae deletion strains, locus YML032C, strain rad52, hits give low values 0.994 | S. cerevisiae deletion strains, locus YML120C, strain ndi1, hits give low values 1.02 | S. cerevisiae deletion strains, locus YML124C, strain tub3, hits give low values 0.987 | S. cerevisiae deletion strains, locus YMR058W, strain fet3, hits give low values 1.04 | S. cerevisiae deletion strains, locus YMR078C, strain ctf18, hits give low values 0.999 | S. cerevisiae deletion strains, locus YMR125W, strain sto1, hits give low values 1.02 | S. cerevisiae deletion strains, locus YMR129W, hits give low values 1.01 | S. cerevisiae deletion strains, locus YMR205C, strain PFK2, hits give low values 1.02 | S. cerevisiae deletion strains, locus YMR223W, strain ubp8, hits give low values 0.96 | S. cerevisiae deletion strains, locus YMR231W, strain pep5, hits give low values 1.02 | S. cerevisiae deletion strains, locus YMR263W, strain SAP30, hits give low values 0.977 | S. cerevisiae deletion strains, locus YMR307W, strain GAS1, hits give low values 0.971 | S. cerevisiae deletion strains, locus YNL067W, strain RPL9B, hits give low values 1.01 | S. cerevisiae deletion strains, locus YNL071W, strain lat1, hits give low values 1.03 | S. cerevisiae deletion strains, locus YNL128W, strain TEP1, hits give low values 0.974 | S. cerevisiae deletion strains, locus YNL153C, strain GIM3, hits give low values 0.991 and 1.01 | S. cerevisiae deletion strains, locus YNL175C, strain NOP13, hits give low values 1 | S. cerevisiae deletion strains, locus YNL183C, strain NPR1, hits give low values 0.937 | S. cerevisiae deletion strains, locus YNL197C, strain WHI3, hits give low values 1.01 | S. cerevisiae deletion strains, locus YNL209W, strain ssb2, hits give low values 1.01 | S. cerevisiae deletion strains, locus YNL224C, strain SQS1, hits give low values 1.01 | S. cerevisiae deletion strains, locus YNL233W, strain BNI4, hits give low values 0.987 | S. cerevisiae deletion strains, locus YNL248C, strain rpa49, hits give low values 0.959 | S. cerevisiae deletion strains, locus YNL250W, strain rad50, hits give low values 0.976 | S. cerevisiae deletion strains, locus YNL271C, strain bni1, hits give low values 0.999 | S. cerevisiae deletion strains, locus YNL298W, strain CLA4, hits give low values 0.967 | S. cerevisiae deletion strains, locus YNL307C, strain MCK1, hits give low values 0.998 | S. cerevisiae deletion strains, locus YNL322C, strain KRE1 (second series), hits give low values 1.01 | S. cerevisiae deletion strains, locus YNL322C, strain KRE1, hits give low values 0.987 | S. cerevisiae deletion strains, locus YNR049C, strain mso1, hits give low values 1.01 | S. cerevisiae deletion strains, locus YNR052C, strain pop2, hits give low values 0.969 | S. cerevisiae deletion strains, locus YOL006C, strain TOP1, hits give low values 1.02 | S. cerevisiae deletion strains, locus YOL012C, strain htz1 0.962 | S. cerevisiae deletion strains, locus YOL147C, strain pex11, hits give low values 0.989 | S. cerevisiae deletion strains, locus YOR001W, strain rrp6, hits give low values 1.01 | S. cerevisiae deletion strains, locus YOR061W, strain CKA2, hits give low values 0.965 | S. cerevisiae deletion strains, locus YOR069W, strain VPS5, hits give low values 0.984 | S. cerevisiae deletion strains, locus YOR070C, strain gyp1, hits give low values 1.01 | S. cerevisiae deletion strains, locus YOR080W, strain dia2, hits give low values 1.03 | S. cerevisiae deletion strains, locus YOR083W, strain WHI5 (second series), hits give low values 1.02 | S. cerevisiae deletion strains, locus YOR083W, strain WHI5, hits give low values 1 | S. cerevisiae deletion strains, locus YOR106W, strain vam3, hits give low values 1.01 | S. cerevisiae deletion strains, locus YOR136W, strain idh2, hits give low values 0.981 | S. cerevisiae deletion strains, locus YOR144C, strain elg1, hits give low values 0.998 | S. cerevisiae deletion strains, locus YOR184W, strain ser1, hits give low values 0.983 | S. cerevisiae deletion strains, locus YOR231W, strain MKK1, hits give low values 0.976 | S. cerevisiae deletion strains, locus YOR265W, strain rbl2, hits give low values 1.02 | S. cerevisiae deletion strains, locus YOR270C, strain vph1, hits give low values 1.09 | S. cerevisiae deletion strains, locus YOR290C, strain snf2, hits give low values 1.01 | S. cerevisiae deletion strains, locus YOR316C, strain cot1, hits give low values 0.981 | S. cerevisiae deletion strains, locus YPL051W, strain arl3, hits give low values 1.01 | S. cerevisiae deletion strains, locus YPL055C, strain LGE1, hits give low values 0.993 | S. cerevisiae deletion strains, locus YPL078C, strain atp4, hits give low values 1.02 | S. cerevisiae deletion strains, locus YPL106C, strain sse1, hits give low values 1.01 | S. cerevisiae deletion strains, locus YPL240C, strain hsp82, hits give low values 1.03 | S. cerevisiae deletion strains, locus YPL241C, strain CIN2, hits give low values 0.997 | S. cerevisiae deletion strains, locus YPL256C, strain CLN2, hits give low values 0.964 | S. cerevisiae deletion strains, locus YPR119W, strain clb2, hits give low values 0.987 | S. cerevisiae deletion strains, locus YPR141C, strain kar3, hits give low values 0.973 | S. cerevisiae deletion strains, locus YPR163C, strain tif3, hits give low values 0.998 | S. cerevisiae deletion strains, locus YPR167C, strain met16, hits give low values 1 | S. cerevisiae deletion strains, strain wtn01, hits give low values 0.958 | S. cerevisiae strains, strain wild type, hits give low values 0.984
